Hit rate of the full screen: of about 52,000 compounds, about 4,300 (8.3%) were called active. This excerpt belongs to a sample that is enriched for actives. Unmarked numbers belong to inactive results. Rule as the data show it: active = survival mostly below about 52% (no sharp cut-off); inactive = mostly above about 56%.
tested on: DeltatarO mutant; test: S. aureus survival, RN4220 and DeltatarO strains – OD600, teichoic acid synthesis inhibitors, primary screen (AID 463173); details: S. aureus RN4220 wild type/DeltatarO growth, OD600, 18 h, hits give low values, screened at 18.75 µg/mL (by protocol)

Compound | survival
CC1CCN(S(=O)(=O)c2ccc3c(ccn3CC(=O)NCc3ccc(N(C)C)cc3)c2)CC1 | 77%
Cc1ccc(-c2nc3ccccc3[nH]2)cc1NC(=O)COc1ccc(Cl)cc1Cl | 18% (active)
O=C(COCc1cc(-c2cccs2)on1)N1CCN(c2cccc(Cl)c2)CC1 | 37% (active)
CCc1nnc(NC(=O)c2nc(S(=O)(=O)Cc3ccc(C)cc3)ncc2Cl)s1 | 42% (active)
COc1cc(Cl)c(C)cc1NS(=O)(=O)c1c(C)nc2sccn2c1=O | 64% (active)
CCN(CC)S(=O)(=O)c1ccc(NC(=O)CN(c2ccccc2)S(=O)(=O)N(C)C)cc1 | 69%
Cc1ccc(CNC(=O)CN(c2ccc(C)cc2)S(=O)(=O)c2c(C)nn(C)c2C)cc1 | 73%
Fc1ccc(-c2noc3ncnc(NCc4ccc(Cl)cc4)c23)cc1 | 84%
CCOC(=O)c1cnc2ccc(OC)cc2c1Nc1ccc(OCc2ccccc2Cl)cc1 | 8% (active)
Cc1cc(F)ccc1NC(=O)CS(=O)(=O)c1cccc2nsnc12 | 77%
CCC(Sc1nnc(C)n2c1cc1occc12)C(=O)Nc1ccccc1OC (centres undefined) | 77%
Cc1cccc(CCNC(=O)c2nc(-c3ccc(Cl)cc3)n3c2CCCCC3)c1 | 89%
N#CCSc1nc(N)cc(N)n1 | 52% (active)
CCOC(=O)c1cc2c(=O)n3ccccc3nc2n(CC(C)C)c1=NC(=O)c1cc2ccccc2o1 | 59%
CC1CCN(C(=O)Cn2c(=O)n(CCCCCC(=O)NCc3ccccc3Cl)c(=O)c3sccc32)CC1 | 69%
O=C(COC(=O)c1ccccc1Cl)Nc1nccs1 | 94%
CCc1ccccc1NC(=O)NC(CC)Cn1nnc2ccccc2c1=O (centres undefined) | 61%
CCOc1ccc(N2C(=O)N(Cc3ccc(C)cc3C)c3ccccc3S2(=O)=O)cc1 | 94%
CCOC(=O)c1cccc(NC(=O)c2cc3ccccn3n2)c1 | 124%
O=C(Nc1sc2c(c1C(=O)NCC1CCCO1)CCC2)c1cc(=O)c2cc(Cl)ccc2o1 (centres undefined) | 43% (active)

Compound | survival
Cc1ccc(NC(=O)CSc2nc3ccccc3nc2Cc2ccccc2)c(Cl)c1 | 99%
COc1ccc(CCNc2ncnc3onc(C)c23)c(OC)c1 | 100%
CN(CC(=O)Nc1ccc(F)cc1F)S(=O)(=O)c1ccc(C(=O)N2CCOCC2)s1 | 88%
COc1ccc(CNC(=O)c2nc(SC(C)C)ncc2Cl)cc1 | 114%
Cc1cccc(C(CC(=O)NCC2(c3ccccc3)CCCC2)c2ccccc2)c1O (centres undefined) | 38% (active)
COc1cccc(N2CCN(S(=O)(=O)c3ccc4[nH]c5c(c4c3)CCCC5)CC2)c1 | 84%
Cc1ccc(NC(=O)c2ccc3c(O)c(S(=O)(=O)c4ccccc4)c(=O)[nH]c3c2)cc1Cl | 78%
CCCCN(CC)CCCNC(=O)c1nn(-c2ccc(OC)cc2)c(=O)c2c1c1ccccc1n2C | 123%
COc1ccc(S(=O)(=O)N2CCC(Oc3ccc(-n4cnnn4)cc3)CC2)cc1OC | 77%
COc1cc(CN(C(=O)c2cccc(Cl)c2)c2ccccn2)cc(OC)c1OC | 82%
O=C(CSc1nc2ccccc2nc1Cc1ccccc1F)Nc1cccc(C(F)(F)F)c1 | 35% (active)
CCOc1ccc(-c2cn(-c3ccc(OC)cc3)c(SCC(=O)Nc3ccccc3Cl)n2)cc1 | 99%
CCCCN(CC)CCNC(=O)c1nn(C)c2c1CS(=O)(=O)c1ccccc1-2 | 56%
CC(=O)N1c2ccccc2C(=O)C1N1CCN(c2cccc(C)c2C)CC1 (centres undefined) | 80%
CCOC(=O)c1c(-c2ccccc2)oc2ccc(NS(=O)(=O)c3ccc(C)cc3)cc12 | 83%
Cc1ccn2c(Nc3c(C)cccc3C)c(-c3ccsc3)nc2c1 | 35% (active)
CCc1ccccc1NC(=O)Nc1nnc(N(C)Cc2ccccc2)s1 | 60%
CCN(CC)S(=O)(=O)c1ccc2c(c1)N(CC(=O)NCCCN1CCN(c3ccccc3F)CC1)C(=O)CO2 | 77%
Oc1c(C(c2ccccc2)N2CCN(c3cccc(Cl)c3)CC2)sc2nc(-c3ccco3)nn12 (centres undefined) | 74%
COC(=O)CN1C(=O)CSc2ccc(S(=O)(=O)Nc3ccccc3)cc21 | 91%

Compound | survival
CCC(C(=O)Nc1cc(C)ccc1C)n1c(=O)c(C(F)(F)F)nc2ccccc21 (centres undefined) | 102%
CCCCn1c(NCc2ccc(N(C)C)cc2)nc2ccccc21 | 52%
CCOc1ccccc1NS(=O)(=O)c1c(C)nc2sccn2c1=O | 63%
CCCCOc1ccc(C2=NC(c3ccncc3)=Nc3ccc(OCC)cc3N2)cc1 | 75%
Cc1c(Cl)cccc1-n1ncc(C(=O)Nc2ccc3c(c2)OCCO3)c1C1CCN(C(=O)OC(C)(C)C)CC1 | 102%
COc1ccc(Cl)cc1NC(=O)c1cc(S(=O)(=O)NC2CCCCCC2)ccc1F | 71%
COc1ccccc1OCC(=O)NC1CC(=O)N(c2ccc3c(c2)OCCO3)C1 (centres undefined) | 67%
CC(C)Sc1ncc(Cl)c(C(=O)N(Cc2ccc(F)cc2)C2CCS(=O)(=O)C2)n1 (centres undefined) | 76%
COc1cccc(-c2cc(C(=O)Nc3ccc(F)cc3)[nH]n2)c1 | 73%
Cc1nn(CC(=O)Nc2ccccc2C(F)(F)F)c(=O)c2cccn12 | 93%
CC1CCN(c2oc(-c3cccs3)nc2S(=O)(=O)c2ccc(Cl)cc2)CC1 | 17% (active)
O=C(NCCS(=O)(=O)N1CCN(c2ccccc2F)CC1)c1cc(=O)c2ccccc2o1 | 71%
COc1cccc(CNCCSc2nnnn2C)c1OCc1ccc(Cl)cc1 | 62%
COc1ccc(S(=O)(=O)N2CCN(c3ccccc3OC)CC2)cc1-c1noc(C)n1 | 110%
CCOc1ccccc1CNC(=O)CCC(=O)N1CCSc2ccccc21 | 107%
COC(=O)c1ccc2c(c1)N(CC(=O)Nc1ccc(C)cc1Cl)C(=O)c1ccccc1S2 | 76%
Clc1ccc(CN2CCN(c3ncnc4sc5c(c34)CCCC5)CC2)cc1Cl | 107%
COc1ccc(-c2noc(-c3ccc(N4CCN(C)CC4)c([N+](=O)[O-])c3)n2)cc1OC | 50%
COc1ccc(/C=C/C(=O)Nc2ccc(Cl)c(Cl)c2)cc1OC | 18% (active)

— PubChem BioAssay AID463173 (ICCB-Longwood Screening Facility, Harvard Medical School, 2010)
